Values joined by “and” are separate entries in the source; they are usually repeats but may differ in a detail not shown here. Equal entries are not always repeated. Inconclusive results are not listed. Active and inactive are the calls of the source. Rule for the calls: active = hit-call score of the fitted dose curve at least 0.9, where 1 is the maximum; inconclusive = response in the unintended direction; inactive = score below 0.9.

A short description of the test: TOX21_p53_BLA_p2_viability: Viability Assessment in the Tox21 HCT-116 p53 Agonism Beta-lactamase Assay, Phase 2 (AID 2283591).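 Note: compound exposure lasted 16 h at 37 °C; actives lower the ATP signal meaning cytotoxicity.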 An excerpt:
TOX21_p53_BLA_p2 is a cell-based, single-readout assay that uses HCT116, a human intestinal cell line, […] in a 1536-well plate.TOX21_p53_BLA_p2_viability is an assay readout measuring cellular ATP content and detected with CellTiter-Glo Luciferase-coupled ATP quantitation.TOX21_p53_BLA_p2_viability used a type of viability reporter where loss-of-signal activity can be used to understand changes in the cell viability. Furthermore, this assay endpoint can be referred to as a secondary readout, because this assay has produced multiple assay endpoints where this one serves a viability function. To generalize the intended target to other relatable targets, this assay endpoint is annotated to the cell cycle intended target family, where the subfamily is cytotoxicity.
Thawing Method: Place 14 mL of pre-warmed thaw medium into a 15 mL of conical tub. Remove the vial of cells to be thawed from liquid nitrogen and thaw rapidly by placing at 37C in a water bath with gentle agitation for 1-2 minutes. Decontaminate the vial by wiping with 70% ethanol before opening in a biological safety cabinet. Transfer the vial contents drop-wise into 14 mL of thaw medium in a sterile 15-mL conical tub. Centrifuge cells at 900 rpm for 4 minutes and resuspend in thaw medium. Transfer contents to the T75 tissue culture flask containing Thaw Medium and place flask in a humidified 37C/5% CO2 incubator. Switch to growth medium at first passage.Propagation Method: Aspirate medium, rinse once in DPBS, add 0.25% Trypsin/EDTA and swirl to coat the cell evenly. Add an equal volume of Growth Medium to inactivate Trypsin after 2-3 minutes incubation at 37C. Centrifuge cells at 900 rpm for 4 minutes and resuspend in growth medium. Cell should be passage or fed at least twice a week.Assay Protocol: Harvest cells from culture in growth medium and resuspend in assay medium. 2.2 Dispense 4000 cells/5 uL/well into 1536-well black/clear bottom plates using a Multidrop dispenser. After the cells were incubated at 37C for 5 hours, 23 nL of compounds dissolved in DMSO were transferred to the assay plate by a PinTool resulting in a 217-fold dilution. Incubate the plates for 16 hours at 37C, 5% CO2. Add 1 uL of 6X LiveBLAzer FRET B/G (CCF4-AM) Substrate Mixture to each well using a BioRAPTR dispenser and incubate the plates at room temperature for 2 hours. Measure fluorescence intensity at 460 and 530 nm emission and 405 nm excitation by an Envision detector. Data is expressed as the ratio of 460nm/530nm emissions. Add 4 uL of Cell-titer Glo to each well using BioRAPTR and incubate the plates at room temperature for […]. For cell viability readout that measures cytotoxicity, 4 ul/well of CellTiter-Glo reagent was added into the assay plates using a Flying Reagent Dispenser. After 30 min incubation at room temperature, the luminescence intensity in the plates was measured using a ViewLux plate reader.
Regarding `Oc1ccc(C(c2ccc(O)cc2)C(Cl)(Cl)Cl)cc1`, the AC50 is 54.6 µM (active) and 45.9 µM (active).

On to `CC(C)CCCCCCc1ccc(O)cc1`, for which the outcome was inactive.

Consider `CC(=O)[C@H]1CC[C@H]2[C@@H]3CCC4=CC(=O)CC[C@]4(C)[C@H]3CC[C@]12C`, for which the result was inactive.

Consider `CCCCC(CC)COC(=O)c1ccccc1C(=O)O` (centres undefined), for which the outcome was inactive.

Regarding `CC(C)(C)[C@@H](O)[C@@H](Cc1ccc(Cl)cc1)n1cncn1`, the compound was classed as inactive.

In the case of `CCCCCCC(C)OC(=O)COc1nc(F)c(Cl)c(N)c1Cl` (centres undefined), the AC50 is 70.8 µM (active).

`C#CCOC(=O)[C@@H](C)Oc1ccc(Oc2ncc(Cl)cc2F)cc1`: the outcome was inactive.

Take `CCCCC(CC)CN1C(=O)C2C3C=CC(C3)C2C1=O` (centres undefined): the compound was called inactive.

`CCOC(=O)NCCOc1ccc(Oc2ccccc2)cc1`: the outcome was inactive.

For `CCCN(CCC)c1c([N+](=O)[O-])cc(C(F)(F)F)c(N)c1[N+](=O)[O-]`, the AC50 was 23.1 µM (active).

As for `CN(C)C(=O)Nc1ccc(Cl)c(Cl)c1`, the result was inactive.

Regarding `C[C@]12CC[C@@H]3c4ccc(O)cc4C[C@@H](CCCCCCCCCS(=O)CCCC(F)(F)C(F)(F)F)[C@H]3[C@@H]1CC[C@@H]2O` (some centres undefined), the result was inactive.

With `OB(O)O`, the compound was called inactive.

With `CC(C)(c1ccc(O)cc1)c1ccc(O)cc1`, the call was inactive.

As to `CCCOC(=O)NCCCN(C)C`, the compound was called inactive.

Regarding `Cc1nn(C)c(Oc2ccccc2)c1C=NOCc1ccc(C(=O)OC(C)(C)C)cc1`, the outcome was inactive.

Take `N[C@@H](Cc1cc(I)c(Oc2ccc(O)c(I)c2)c(I)c1)C(=O)O`: the outcome was inactive.

Regarding `CC1(C)C(C=C(Cl)Cl)C1C(=O)OCc1cccc(Oc2ccccc2)c1` (centres undefined), the outcome was inactive.

Consider `CCOC(=O)C(C)Oc1ccc(Oc2nc3ccc(Cl)cc3o2)cc1` (centres undefined), for which the result was inactive.

`CCCOC(=O)c1ccc(C(=O)OCCC)nc1`: the call was inactive.

As to `CCCCOC(=O)[C@@H](C)Oc1ccc(Oc2ccc(C(F)(F)F)cn2)cc1`, the outcome was inactive.

Consider `c1ccc(Nc2ccccc2)cc1`, for which the call was inactive.

Take `O=C(O)c1ccccc1`: the call was inactive.

Turning to `O=C(O)C1(C(=O)Nc2ccc(Cl)cc2Cl)CC1`, the outcome was inactive.

For the compound `COC(=O)c1ccc(I)cc1S(=O)(=O)NC(=O)Nc1nc(C)nc(OC)n1`, the compound was called inactive.

`COc1nc(C)nc(NC(=O)NS(=O)(=O)c2ccccc2OCCCl)n1`: the result was inactive.

For the compound `C[C@]12C[C@H](O)[C@H]3[C@@H](CCC4=CC(=O)CC[C@@]43C)[C@@H]1CC[C@@H]2C(=O)CO`, the outcome was inactive.

With `CCOC(=O)c1ccc(O)cc1`, the result was inactive.

Turning to `CCN(Cc1c(F)cccc1Cl)c1c([N+](=O)[O-])cc(C(F)(F)F)cc1[N+](=O)[O-]`, the compound was classed as inactive.

On to `CCOC(=O)COc1cc(-n2ncc(C(F)(F)F)c(C)c2=O)c(F)cc1Cl`, for which the result was inactive.

On to `C#C[C@]1(O)CC[C@H]2[C@@H]3CCC4=CC(=O)CC[C@@H]4[C@H]3CC[C@@]21CC`, for which the call was inactive.

With `CCCCOC(=O)C(C)Oc1ccc(Oc2ccc(C(F)(F)F)cn2)cc1` (centres undefined), the outcome was inactive.

Consider `O=C(Nc1ccc([N+](=O)[O-])cc1Cl)c1cc(Cl)ccc1O`, for which the AC50 is 129 nM (active) and 152 nM (active).

With `COC(=O)CSc1cc(N=c2sc(=O)n3n2CCCC3)c(F)cc1Cl`, the compound was classed as inactive.

Values taken from PubChem BioAssay (EPA / NIEHS).
